Assay in all cases: NCI-60 one-dose screen, 48 h (100 = growth as untreated, 0 = no growth, -100 = all killed)
Holding throughout (conditions): 10 µM unless noted

Assay [1] deals with HCT-15 colon.
Assay [2] deals with HT29 colon.
Assay [3] has as its system SNB-75 CNS.
Assay [4] concerns SNB-19 CNS.
In assay [5] the test system is U251 CNS.
In assay [6] the test system is PC-3 prostate.
In assay [7] the test system is SK-MEL-5 melanoma.
Assay [8] relates to UACC-62 melanoma.
Assay [9] relates to LOX IMVI melanoma.
For assay [10], the system named is SK-MEL-28 melanoma.
Assay [11] concerns SK-MEL-2 melanoma.
Assay [12] deals with EKVX NSCLC.
Assay [13] has as its system SN12C renal.
The subject of assay [14] is UO-31 renal.
Assay [15] deals with TK-10 renal.
The test system of assay [16] is ACHN renal.
In assay [17] the test system is CCRF-CEM leukemia.
In assay [18] the test system is CAKI-1 renal.
Assay [19] deals with HL-60(TB) leukemia.
In assay [20] the test system is A498 renal.

Several values for one entry are separate records, joined by “and”; a condition that tells them apart may be missing. Equal values may be shown once. This is part of a sample that, as a whole, favours compounds with a hit. Of some 83,000 tested, about 20% had one in any assay.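 How to read the values: 0–100, growth inhibition (40 = 60% inhibited); 0, no net growth; -100 to 0, cell death (-40 = 40% of starting cells died; -100 = all dead).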 Activity calls are given as the source filed them. How the source made its calls: active means growth percent below 10; inactive means the rest.

For `NC(N)=NC(N)=Nc1ccc(Cl)cc1`, the growth in assay [1] is 108% (inactive); in assay [2], 97.8% (inactive); in assay [3] it was 77.1% (inactive); in [4], 105% (inactive); in assay [5], 113% (inactive); in assay [6] it was 89.5% (inactive). For the same compound, the growth in assay [7] is 108% (inactive); in assay [8], 111% (inactive); in [9], 110% (inactive); in assay [10] it was 98.9% (inactive); in [11], 111% (inactive); in assay [12], 93% (inactive). Further, the growth in assay [13] was 103% (inactive); in [14] it was 95.2% (inactive); in assay [15], 115% (inactive); in [16], 93.9% (inactive); in [17], 89.7% (inactive).

With `C[C@]12CCC3[C@@H](C[C@@H]4SC(Nc5ccccc5)=N[C@@]45CC(=O)CC[C@]35C)[C@@H]1CCC2=O` (some centres undefined), the growth was 1.93% (active) in assay [1]; -55.6% (active) in [2]; 41.5% (inactive) in [3]; 21.9% (inactive) in [4]; -82.4% (active) in [5]; -16.1% (active) in assay [6]. Further, the growth was 26.3% (inactive) in assay [7]; -1.09% (active) in [8]; -58.1% (active) in assay [9]; 1.73% (active) in [10]; 6.9% (active) in [11]; 49.4% (inactive) in [12]. The growth is -8.78% (active) in assay [13]; -89% (active) in assay [14]; -4.55% (active) in assay [15]; -62.4% (active) in assay [16]; -45.6% (active) in [18]; 6.25% (active) in [19]. For the same compound, in assay [17], the growth was 3.23% (active).

Turning to `COc1ccc(/C=C(/C)[N+](=O)[O-])cc1OC`, the growth in assay [1] is -25.4% (active) and -17.4% (active); in assay [2], -70.6% (active) and -16.3% (active); in [3], 78.5% (inactive) and 53.6% (inactive); in assay [4] it was 65.9% (inactive) and 79.3% (inactive); in assay [5], -46.5% (active) and -15.8% (active); in [6], 19.4% (inactive) and 47.7% (inactive). Further, the growth in assay [7] is 52.9% (inactive) and 47.9% (inactive); in assay [8] it was 46.1% (inactive) and 23.8% (inactive); in assay [9], -51.5% (active) and -88.8% (active); in assay [10] it was -50.9% (active) and 4.89% (active); in [11], 8.73% (active) and 0.617% (active); in [12] it was 65.6% (inactive) and 84.6% (inactive). Also, the growth is -1.3% (active) and 25.2% (inactive) in assay [13]; -63.9% (active) and -93.1% (active) in [14]; -49.9% (active) and 70.4% (inactive) in assay [15]; -6.27% (active) and -71.9% (active) in assay [18]; 112% (inactive) and 97.9% (inactive) in assay [20]; -14.7% (active) and -26% (active) in assay [19]. Further, in assay [17], the growth is 0.7% (active) and 20.8% (inactive).

Turning to `CCCCCCCCCCCCCCCC[N+](C)(C)C`, the growth is -37.7% (active) and 23.9% (inactive) in assay [1]; -64% (active) and -42.4% (active) in assay [2]; -77.5% (active) and -23.3% (active) in assay [3]; -71.2% (active) and -40.6% (active) in [4]; -75.5% (active) and -94.2% (active) in assay [5]; -40.8% (active) and -32.8% (active) in [6]. Also, the growth was -94.6% (active) and -73.7% (active) in [7]; -63% (active) and 25.6% (inactive) in assay [8]; -71.6% (active) and -73.9% (active) in assay [9]; -74.7% (active) and 25.6% (inactive) in assay [10]; -67.6% (active) and -2.51% (active) in assay [11]; -51.6% (active) and 29.3% (inactive) in assay [12]. The growth in [13] was -87.8% (active); in assay [14] it was -82.3% (active) and 62.9% (inactive); in assay [15], -72.8% (active) and -39.9% (active); in assay [16], 19.4% (inactive); in assay [18], -58.7% (active) and 18.4% (inactive); in [20], -58% (active) and 25.3% (inactive). In [17], the growth is -51.4% (active) and 1.36% (active).

With `C[C@]12CCc3sc(Nc4ccc(F)cc4)nc3C1=CC[C@@H]1[C@@H]2CC[C@]2(C)C(=O)CC[C@@H]12`, the growth in assay [1] is 32.2% (inactive); in assay [2], 35.5% (inactive); in assay [3] it was 66.7% (inactive); in [4], 67.4% (inactive); in [5], 47.2% (inactive); in assay [6], 64.3% (inactive). Further, the growth in [7] is 71.3% (inactive); in assay [8], 69.6% (inactive); in assay [9] it was 56.6% (inactive); in assay [10] it was 46.5% (inactive); in [11] it was 76.8% (inactive); in assay [12] it was 78.3% (inactive). Moreover, the growth in assay [13] was 73.8% (inactive); in assay [14], 59.8% (inactive); in assay [15], 94.4% (inactive); in assay [16], 77.9% (inactive); in [18] it was 68% (inactive); in [20] it was 75.7% (inactive). The growth in assay [19] was 49.8% (inactive); in assay [17] it was 14% (inactive).

`CC[C@H](C)[C@H](NC(=O)[C@H]1CCCCN1C)C(=O)N(C)[C@H](C[C@@H](OC(C)=O)c1nc(C(=O)NC23C4C5C2C2C3C4C52C(=O)OC)cs1)C(C)C` (some centres undefined): the growth is 9.18% (active) in assay [1]; -5.46% (active) in assay [2]; 22.9% (inactive) in [3]; 28.1% (inactive) in assay [4]; 10.8% (inactive) in assay [5]; 23.5% (inactive) in [6]. Also, the growth in assay [7] is -56.9% (active); in assay [8] it was 43.8% (inactive); in [9], 7.09% (active); in assay [10], 59.1% (inactive); in assay [11], 39.7% (inactive); in assay [12], 36.2% (inactive). Moreover, the growth in [13] was 32.5% (inactive); in [14], 33.4% (inactive); in assay [15], 36.7% (inactive); in assay [16], 16.2% (inactive); in assay [18], 28.9% (inactive); in [20], 3.94% (active). In addition, the growth in assay [17] was 6.99% (active).

As for `COC(=O)C1=CCCN(C)C1`, the growth was 106% (inactive) and 100% (inactive) in assay [1]; 106% (inactive) and 104% (inactive) in assay [2]; 103% (inactive) and 90.3% (inactive) in assay [3]; 106% (inactive) and 109% (inactive) in assay [4]; 107% (inactive) in [5]; 92.9% (inactive) in assay [6]. Also, the growth in assay [7] was 102% (inactive); in assay [8] it was 111% (inactive) and 101% (inactive); in [9] it was 98.3% (inactive) and 99.8% (inactive); in assay [10], 110% (inactive) and 108% (inactive); in assay [11], 106% (inactive) and 30.5% (inactive); in [12], 97.8% (inactive) and 98.7% (inactive). Moreover, the growth in [13] is 107% (inactive) and 105% (inactive); in [14] it was 80.4% (inactive) and 94% (inactive); in assay [15], 106% (inactive) and 103% (inactive); in assay [16], 96.9% (inactive); in [18], 93.7% (inactive) and 102% (inactive); in assay [20], 97.8% (inactive) and 112% (inactive). In assay [17], the growth is 102% (inactive).

As for `CC(C)CCC1C(=O)NC(=O)NC1=O`, the growth in assay [1] was 101% (inactive); in assay [2] it was 98.4% (inactive); in assay [3], 104% (inactive); in assay [4], 115% (inactive); in assay [5], 97.6% (inactive); in [6] it was 98% (inactive). Also, the growth in assay [7] is 103% (inactive); in [8], 96.7% (inactive); in [9], 104% (inactive); in assay [10], 101% (inactive); in [11], 81.8% (inactive); in [12], 96.1% (inactive). The growth in assay [13] is 96.3% (inactive); in assay [14], 86.9% (inactive); in [15], 84.5% (inactive); in [18] it was 102% (inactive); in assay [20] it was 86.6% (inactive); in assay [19], 99.7% (inactive). Further, the growth in assay [17] is 106% (inactive).

Consider `CCC1CCC(=O)O1` (centres undefined), for which the growth in [1] is 98.1% (inactive) and 105% (inactive); in assay [2] it was 107% (inactive) and 110% (inactive); in [3] it was 86% (inactive) and 96.4% (inactive); in assay [4], 115% (inactive) and 113% (inactive); in assay [5], 97% (inactive) and 108% (inactive); in assay [6], 97.8% (inactive) and 105% (inactive). Moreover, the growth in assay [7] is 103% (inactive) and 104% (inactive); in assay [8], 114% (inactive); in [9], 97.5% (inactive) and 103% (inactive); in assay [10] it was 104% (inactive) and 115% (inactive); in assay [11], 94.8% (inactive) and 114% (inactive); in assay [12], 111% (inactive). Also, the growth in assay [13] is 108% (inactive) and 109% (inactive); in assay [14] it was 85.5% (inactive) and 95% (inactive); in assay [15] it was 105% (inactive) and 109% (inactive); in [16], 105% (inactive) and 109% (inactive); in assay [18] it was 104% (inactive); in assay [20], 96.5% (inactive) and 98.6% (inactive). Besides, the growth in assay [19] is 78% (inactive) and 109% (inactive); in assay [17] it was 116% (inactive).

As for `O=C(Cc1ccccc1)NC(O)C(Cl)(Cl)Cl` (centres undefined), the growth in assay [1] is 118% (inactive); in assay [2] it was 99.3% (inactive); in assay [3], 86.1% (inactive); in assay [4], 95% (inactive); in [5] it was 99.9% (inactive); in assay [6], 106% (inactive). Moreover, the growth in assay [7] was 105% (inactive); in assay [8] it was 97.9% (inactive); in assay [9], 101% (inactive); in assay [10] it was 110% (inactive); in assay [11], 105% (inactive); in assay [12], 124% (inactive). For the same compound, the growth is 99.3% (inactive) in assay [13]; 93.8% (inactive) in assay [14]; 99.8% (inactive) in assay [15]; 120% (inactive) in assay [16]; 108% (inactive) in assay [18]; 104% (inactive) in assay [20]. The growth in [19] is 101% (inactive); in assay [17], 106% (inactive).

As to `Cc1cc(NC(=O)NCCCOc2ccc(N3C(N)=NC(N)=NC3(C)C)cc2Cl)ccc1S(=O)(=O)F`, the growth in assay [1] is 90.2% (inactive); in assay [2] it was 4.91% (active); in assay [3], 53.1% (inactive); in assay [4], 27.7% (inactive); in [5] it was 15.8% (inactive); in assay [6], 11.9% (inactive). For the same compound, the growth in [7] is 22.6% (inactive); in assay [8], 25.2% (inactive); in assay [9], 14.4% (inactive); in [10], 48.9% (inactive); in [11], 42.2% (inactive); in assay [12] it was 43% (inactive). For the same compound, the growth in [13] is 27.8% (inactive); in assay [14] it was 94.9% (inactive); in [15] it was 46.5% (inactive); in assay [16], 72.6% (inactive); in assay [18], 107% (inactive); in assay [17], 32.4% (inactive).

The record behind these values is PubChem BioAssay (NCI).
